Drawing on PubChem BioAssay AID720628 (The Scripps Research Institute Molecular Screening Center, 2013), this text covers inhibition for 24 molecules.

Structures are written as SMILES. The list shows a part of the results. Unmarked numbers belong to inactive results. Activity calls are given as the source filed them.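 How the source made its calls: active means inhibition above the campaign cutoff, the mean of compounds within control limits plus 3 SD (cut at about 14% in these data); inactive means the rest.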

Sequence of Fibrinogen beta chain (Homo sapiens) (P02675 whole entry, looked up): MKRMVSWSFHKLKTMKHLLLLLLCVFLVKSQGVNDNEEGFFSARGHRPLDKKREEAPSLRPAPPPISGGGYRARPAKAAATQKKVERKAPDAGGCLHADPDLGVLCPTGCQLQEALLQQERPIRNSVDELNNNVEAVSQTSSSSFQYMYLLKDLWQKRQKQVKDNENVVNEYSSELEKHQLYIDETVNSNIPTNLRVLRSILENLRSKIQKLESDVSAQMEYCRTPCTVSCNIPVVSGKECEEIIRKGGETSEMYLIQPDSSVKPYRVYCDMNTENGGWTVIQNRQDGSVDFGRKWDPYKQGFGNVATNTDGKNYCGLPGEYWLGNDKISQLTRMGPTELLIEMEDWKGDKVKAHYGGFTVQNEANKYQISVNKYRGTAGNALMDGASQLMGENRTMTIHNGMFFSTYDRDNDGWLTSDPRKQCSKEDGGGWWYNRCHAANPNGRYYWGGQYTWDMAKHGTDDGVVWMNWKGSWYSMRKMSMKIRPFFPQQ

The assay concerns the target Fibrinogen beta chain (Homo sapiens) (UniProt P02675). The assay is described as follows: Tn7 displacement from DD(E) complex – biochemical, fluorescence polarization, human fibrin, Tn7 probe, confirmation (AID 720628).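 Further: 100% = median FP of high control wells holding Aha-Tn7 inhibitor peptide; displacers lower polarization since freed probe rises.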 The following applies: FP displacement of TRITC-Tn7 peptide from DD(E); at 8.3 µM; stronger effect = higher value; 0% set at plate's compound-well median. Background: Fluorescence polarisation rises when a labelled molecule tumbles more slowly, as on binding a larger partner.
Broadly, the inhibition is the drop in the measured response relative to a control, in per cent. For the molecule `O=C(/C=C/c1ccccc1[N+](=O)[O-])NCC1CCCO1` (centres undefined), the inhibition was 9.76%.

Regarding `O=C(COC(=O)c1ccc([N+](=O)[O-])cc1Cl)NC(=O)c1ccccc1`, the inhibition was 2.79%.

Regarding `Cc1nnc2n1N=C(c1ccc3c(c1)NC(=O)CO3)CS2`, the inhibition is -7.07%.

For the molecule `CN1C(=O)c2cccc3c(N)ccc(c23)C1=O`, the inhibition was 30.8% (active).

Turning to `COc1cc(C(=S)N2CCOCC2)ccc1O`, the inhibition was 8.15%.

Take `Cc1cc2nc3c(=O)[nH]c(=O)nc-3n(C[C@H](O)[C@H](O)[C@H](O)CO)c2cc1C`: the inhibition is 53.3% (active).

On to `Cc1nn(C)cc1N1C(=O)c2cccc3c(N)ccc(c23)C1=O`, for which the inhibition was 12.5%.

As to `O=C(CSc1nnc(-c2ccccn2)n1-c1ccc(Cl)cc1)Nc1ccccc1-c1ccccc1`, the inhibition is 2.95%.

For `COc1ccc(S(=O)(=O)c2c[nH]c(=S)[nH]c2=O)cc1Cl`, the inhibition was -1.93%.

On to `Cc1cc2nc3c(=O)n(Cc4ccccc4)c(=O)[nH]c3nc2cc1N`, for which the inhibition was -4.02%.

For `COc1ccc(-c2nc(CCNC(=O)c3ccc(Br)o3)cs2)cc1`, the inhibition was 1.25%.

On to `C#CCNc1ccc(C(=O)OCC)cc1`, for which the inhibition is 19.9% (active).

`CCOc1ccc(Nc2oc(Cc3ccccc3)nc2C#N)cc1`: the inhibition was -1.34%.

`COc1cccc(N2CC(NS(=O)(=O)c3cccs3)CC2=O)c1` (centres undefined): the inhibition is 0.77%.

For the molecule `O=C(NCc1ccccc1)c1cccc(NC(=O)C2CCCCC2)c1`, the inhibition is 4.29%.

For `O=C(COC(=O)/C=C/c1ccc(OC(F)F)cc1)NC1CCCCC1`, the inhibition was 6.98%.

`CN1c2ccc(C=O)c3c(C=O)ccc(c23)N(C)C1(C)C`: the inhibition is 1.94%.

For the molecule `O=C(Nc1ccon1)c1sc2ccccc2c1Cl`, the inhibition was 6.87%.

As to `Cn1c(CC(=O)NNC(=O)c2ccccc2F)nc2ccccc21`, the inhibition is 4.13%.

Regarding `OC(c1ccccc1)c1nc(-c2cnc3ccccc3c2)cs1` (centres undefined), the inhibition is 7.29%.

Consider `Oc1ccc2ccc3cccc[n+]3c2c1`, for which the inhibition was 20.3% (active).

`CC(C)(C)c1cc(CN2CCN(CCC#N)CC2)cc(C(C)(C)C)c1O`: the inhibition is 3.96%.

Regarding `c1cc(-c2nn[nH]n2)ccc1CN1CCCCC1`, the inhibition was -9.45%.

Take `COc1ccc(N=Nc2c(-c3ccc(OC)cc3)[nH]oc2=O)cc1`: the inhibition is -2.03%.
